Yeast superoxide: yeast age-related superoxide inhibition as caloric restriction mimetic; superoxide response (% of plate mean), % at 10 µM; 330,000 tested, 0.18% active; S. cerevisiae aged cells, superoxide DHE fluorescence; hits give low values; AID 2690;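 active means superoxide response under a set limit, about three screen SD below normal, cut at about 65% in these data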;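 further: yeast aged for seven days with compound at 30 °C before DHE staining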
dFosB activator: activators of mouse delta FosB homodimer | 340,000 tested, 0.99% active | purified delta FosB, TAMRA-CDK5 oligo fluorescence polarization; percent of positive-control signal above neutral wells | P13346 | AID 493131 | activation, % at 25 µM;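 active means mean activation above about 17%, with every replicate also reaching it, limit read from the data, passing the limit was not always enough; inconclusive means only one of the two conditions met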
Target sequence (P13346 whole entry, looked up): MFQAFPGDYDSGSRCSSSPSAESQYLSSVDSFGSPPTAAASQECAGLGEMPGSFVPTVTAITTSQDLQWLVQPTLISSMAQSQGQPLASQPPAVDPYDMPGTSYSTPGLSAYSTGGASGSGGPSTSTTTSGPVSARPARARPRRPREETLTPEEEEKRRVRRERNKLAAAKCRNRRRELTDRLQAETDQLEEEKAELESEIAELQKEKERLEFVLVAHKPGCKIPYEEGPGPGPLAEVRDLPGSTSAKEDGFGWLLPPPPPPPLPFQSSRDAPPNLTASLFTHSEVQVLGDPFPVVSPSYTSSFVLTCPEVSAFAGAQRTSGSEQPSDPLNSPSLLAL
UBC13 inh: inhibitors of human UBC13 polyubiquitin chain formation | AID 485273 | P61088 | inhibition, % at 20 µM | 330,000 tested, 0.47% active | TR-FRET; in the data active means inhibition above about 45%, passing the limit was not always enough; inconclusive means no clear call, values can overlap the other calls
Target sequence (P61088 whole entry, looked up): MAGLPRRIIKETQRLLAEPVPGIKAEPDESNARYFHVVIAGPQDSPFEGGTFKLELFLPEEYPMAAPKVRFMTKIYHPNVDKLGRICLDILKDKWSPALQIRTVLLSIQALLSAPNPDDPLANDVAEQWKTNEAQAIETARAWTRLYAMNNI
NALP1 inh: blocks the NALP1 inflammasome reconstituted in yeast; S. cerevisiae NALP1/ASC/caspase-1 growth, X-gal OD620, 72 h; inhibition, % at 10 µM; 280,000 tested, 0.61% active; AID 2071; in the data active means inhibition mostly above about 24%, no sharp cut-off; inactive means mostly below about 32%
GRIN3A LBD mod: modulates the human NR3A ligand-binding domain | NR3A LBD differential scanning fluorimetry, Tm shift; 0% = protein alone, 100% = glycine-bound protein | Tm shift relative to glycine control, % at 25 µM | 340,000 tested, 2.5% active;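 active means melting temperature shift of at least 10% of the positive control shift, at one fixed dose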
Each line names hits and unclear results; the compound was inactive in the other large screens. Rows were chosen to be rich in hits. Some 4.3% of all compounds tested hit in one or more screens of this group.

Cc1cccc(C)c1NC(=O)C1CCCN(CCCc2ccccc2)C1 (stereo not given)	NALP1 inh 42.2 (no result: Yeast superoxide, UBC13 inh)
N#Cc1c(N)n(CCCN2CCOCC2)c2nc3ccccc3nc12	none
Cc1ccc(C(=O)Nn2c(N)c(S(=O)(=O)c3ccc(C)cc3)c3nc4ccccc4nc32)cc1	none
Nc1ccc2c3c(cccc13)C(=O)N(c1ccccc1)C2=O	none (no result: Yeast superoxide, UBC13 inh)
c1cc2c3c(cccc3c1)NC1(CCCC1)N2	dFosB activator 63 (no result: Yeast superoxide, UBC13 inh, NALP1 inh)
O=S(=O)(c1ccc2nc(-c3ccccc3)[nH]c2c1)N1CCN(c2ccc(Cl)cc2)CC1	GRIN3A LBD mod 13.4
COc1cc(/C=N/NC(=O)c2cc(-c3ccc4c(c3)OCO4)n[nH]2)ccc1O	GRIN3A LBD mod 28.1
COc1cc(C(=O)NC(C)c2ccc(S(N)(=O)=O)cc2)ccc1OCC(=O)N1CCOCC1 (stereo not given)	GRIN3A LBD mod 11
Cc1cccc(C(=O)Oc2ccc(/C=N/NC(=O)c3ccccc3O)cc2)c1	GRIN3A LBD mod 19.4
Cc1ccn(CCC(=O)N2CCc3ccccc32)n1	none
N/C(=N\OC(=O)c1cccc(Br)c1)c1ccccc1	GRIN3A LBD mod 10.1
Cc1cc(-n2c(SCC(=O)NCc3cccs3)nc3n[nH]c(C)c3c2=N)ccc1Cl	none
O=C1C(=NO)CCc2ccccc21	none (no result: Yeast superoxide, UBC13 inh, NALP1 inh)
O=C(N/N=C/c1ccc(-n2ccnc2)cc1)c1cccs1	none
CC(=O)CSc1nc(N)c(C#N)c(-c2cccs2)c1C#N	none
CCOC(=O)c1c(C)n(C)c2ccc(OC)c(NC(=O)CN3CCCCC3)c12	none
Cc1nn(CC(=O)Nc2ccc3c(c2)nc2n3CCN(C3CCCCC3)C2)c(=O)c2ccccc12	dFosB activator 26.6
Cc1ccc2c(=O)cc(C(F)F)oc2c1	NALP1 inh 40.7
COc1ccc(Br)cc1/C=N/n1c(COc2ccccc2)n[nH]c1=S	none
CC(C)(ONC(=O)Nc1ccccc1Cl)C(=O)O	NALP1 inh 30
O=C(CN(C(=O)CNC(=O)c1cccs1)c1ccccc1F)NC1CCCC1	none
CCOc1cc(-c2nc(-c3ccccc3OC)no2)cc(OCC)c1OCC	GRIN3A LBD mod 11
Nc1nc(CN2CCCCCC2)nc(Nc2ccccc2)n1	none
COc1ccc(CC(=O)Oc2cc(C)ccc2C)cc1	none
COc1cc(OC)c2cc(C(=O)N/N=C/c3ccccc3O)[nH]c2c1	GRIN3A LBD mod 37
CCn1c(=Nc2ccc(N3CCOCC3)cc2)ccc2ccccc21	GRIN3A LBD mod 13.6
COc1cc(C(F)(F)F)c(C(=O)N(C)Cc2cc(Cl)cc(Cl)c2)cn1	none
COc1cc(/C=N/NC(=O)c2cc(-c3ccccc3Cl)nc3ccccc23)cc(OC)c1O	none (no result: NALP1 inh)
COc1ccc(NC(=O)C2CC(=O)N(CCc3ccc(Cl)cc3)C2)cc1 (stereo not given)	GRIN3A LBD mod 12
COc1ccc(N2CCN(S(=O)(=O)c3ccc4c(c3)NC(=O)C(C)S4)CC2)cc1 (stereo not given)	none
CS(=O)(=O)N1CCC(Oc2ccccc2C(=O)N2CCCCC2CO)CC1 (stereo not given)	none
C[C@@H]1COC(=O)[C@H](NC(=O)OCC2c3ccccc3-c3ccccc32)C/C=C\C[C@@H](CC(=O)N[C@H](CO)Cc2ccccc2)C(=O)N1	none (no result: NALP1 inh)
O=C(NCC1CCCO1)c1ccc(Cl)c(S(=O)(=O)Nc2ccccc2)c1 (stereo not given)	none
CCN(CC)Cc1cc(Nc2ccnc3cc(Cl)ccc23)ccc1O	dFosB activator 44
NC(=S)N/N=C/c1ccc2ccccc2c1	GRIN3A LBD mod 18
Oc1[nH]c(=S)sc1C=C1N=c2ccccc2=N1	GRIN3A LBD mod 18
CC(=O)Nc1cccc(NC(=O)c2ccc3[nH]c(C)c(C)c3c2)c1	GRIN3A LBD mod 27.7
CCOc1cc(NC(=S)NCCOC)c(OCC)cc1NC(=O)c1ccco1	none
O=C(COC(=O)CCc1c[nH]c2ccccc12)NCc1ccccc1	GRIN3A LBD mod 12
Cc1cccc(Oc2cc(NC(=O)Cn3cnc([N+](=O)[O-])n3)cc([N+](=O)[O-])c2)c1	GRIN3A LBD mod 27 (no result: UBC13 inh)
CSc1nc(-c2ccccc2)nc(N2CCN(C)CC2)c1C(C)=O	NALP1 inh 34
O=[N+]([O-])c1cc(C(F)(F)F)ccc1NCCc1c[nH]c2ccccc12	GRIN3A LBD mod 29.1
O=[N+]([O-])c1ccccc1/C=C/C=N/Nc1ccc(S(=O)(=O)Nc2ccc(Cl)cc2)cc1[N+](=O)[O-]	GRIN3A LBD mod 11.1
O=[N+]([O-])c1cccc(NC(=S)Nc2nc(-c3ccccc3Cl)cs2)c1	GRIN3A LBD mod 17
Nc1ncnc2c1ncn2[C@@H]1O[C@H](CNCc2ccccc2)[C@@H](O)[C@H]1O	none (no result: NALP1 inh)
COC(C(=O)Nc1ccnn1C1CCN(Cc2ccc(CO)o2)CC1)c1ccccc1 (stereo not given)	none
S=C(Nc1ccc(Cl)cc1)Nc1ccc2cn[nH]c2c1	GRIN3A LBD mod 25.6
O=C(CSc1nnnn1C1CCCCC1)Nc1ccc(F)cc1	GRIN3A LBD mod 18
CCCc1cc(C(N)=S)ccn1	GRIN3A LBD mod 12
CCC(CC)c1nnc(NC(=O)Cc2ccccc2[N+](=O)[O-])s1	none
O=C(NN=Cc1ccc2c(c1)OCO2)c1ccccc1	none (no result: Yeast superoxide, UBC13 inh, NALP1 inh)
CS(=O)(=O)NCCCNc1ccc(C(F)(F)F)cc1[N+](=O)[O-]	none (no result: NALP1 inh)
Cc1ccc2oc(C(=O)Nc3cc(C)on3)c(C)c2c1	none (no result: NALP1 inh)
COc1ccc(Cn2c(O)c(C=Nc3ccccc3)c3ccccc3c2=O)cc1	none
Cc1cc([N+](=O)[O-])ccc1Nc1nc2ccccc2n2cnnc12	GRIN3A LBD mod 37
COC(=O)c1[nH]c2ccc(F)cc2c1NC(=O)C1=COCCO1	GRIN3A LBD mod 17.0
COc1ccc(S(=O)(=O)n2[nH]c(=O)c(CCO)c2C)cc1	NALP1 inh 29
COc1ccc(CCNc2oc(-c3ccc(OC)c(OC)c3)nc2C#N)cc1	GRIN3A LBD mod 16
Cc1nc2cc(NC(=O)NCc3ccc4c(c3)OCO4)ccc2o1	none (no result: GRIN3A LBD mod)
COc1cccc(NC(=O)CN(C)C(C)C(=O)NC(C)c2ccc(Cl)cc2Cl)c1 (stereo not given)	none (no result: Yeast superoxide, NALP1 inh)
Cn1c(C(=O)NCCCN2CCCCCC2)cc2c(=O)n(C)c3ccccc3c21	none
COc1cccc(Cn2nnc(C(=O)Nc3ccc(C)cc3)c2N)c1	dFosB activator 16.5
O=C(CCc1nc2ccccc2[nH]c1=O)OCC(=O)c1cccc2ccccc12	NALP1 inh 36 (no result: Yeast superoxide, dFosB activator, UBC13 inh, GRIN3A LBD mod)
CCc1ccc(OCC(=O)NNC(=S)NC(=O)C2CC2)c(Br)c1	UBC13 inh 72
COc1cc(NC(C)CCCN)c2ncccc2c1Oc1ccccc1 (stereo not given)	NALP1 inh 58.1
Cc1ccc(-n2c(N)c(C#N)c(-c3ccc(Cl)cc3)c(C#N)c2=O)cc1	GRIN3A LBD mod 20
